B1: UUAUUAA (DNA:RNA)
RNA: GGGAGACCGGAAUUCAGAUUGUCCUUAUUAAUUAAAUCCCGUCGUAGCCACCA
DNA 1: CAATCTGAATTCCGGTCTCCC
DNA 2: TGGTGGCTACGACGGGATT
B2: UCGAGUG (DNA:RNA)
RNA: B1 RNA with U26C, A27G, U28A, U29G, A30U, A31G
DNA 1: CAATCTGAATTCCGGTCTCCC
DNA 2: TGGTGGCTACGACGGGATT
B3: CUUGCGU (DNA:RNA)
RNA: B1 RNA with U25C, A27U, U28G, U29C, A30G, A31U
DNA 1: CAATCTGAATTCCGGTCTCCC
DNA 2: TGGTGGCTACGACGGGATT
B4: AGCACGA (DNA:RNA)
RNA: B1 RNA with U25A, U26G, A27C, U28A, U29C, A30G
DNA 1: CAATCTGAATTCCGGTCTCCC
DNA 2: TGGTGGCTACGACGGGATT
B5: UGCUUGU (DNA:RNA)
RNA: B1 RNA with U26G, A27C, A30G, A31U
DNA 1: CAATCTGAATTCCGGTCTCCC
DNA 2: TGGTGGCTACGACGGGATT
B6: CCCCUGC (DNA:RNA)
RNA: B1 RNA with U25C, U26C, A27C, U28C, A30G, A31C
DNA 1: CAATCTGAATTCCGGTCTCCC
DNA 2: TGGTGGCTACGACGGGATT
B7: CUGCUGC (DNA:RNA)
RNA: B1 RNA with U25C, A27G, U28C, A30G, A31C
DNA 1: CAATCTGAATTCCGGTCTCCC
DNA 2: TGGTGGCTACGACGGGATT
B8: UGCUGCU (DNA:RNA)
RNA: B1 RNA with U26G, A27C, U29G, A30C, A31U
DNA 1: CAATCTGAATTCCGGTCTCCC
DNA 2: TGGTGGCTACGACGGGATT
B9: UGCUUGC (DNA:RNA)
RNA: B1 RNA with U26G, A27C, A30G, A31C
DNA 1: CAATCTGAATTCCGGTCTCCC
DNA 2: TGGTGGCTACGACGGGATT
B10: CUGCUUG (DNA:RNA)
RNA: B1 RNA with U25C, A27G, U28C, A30U, A31G
DNA 1: CAATCTGAATTCCGGTCTCCC
DNA 2: TGGTGGCTACGACGGGATT

Numbering of substitutions follows the chain as printed; changes in the protein carry UniProt numbers. In all, about 16,000 sequences were measured (“ka relative to ugcaugu”: median about 0.096, highest 2% from about 0.35 on). For the sample, the highest values were picked, then their nearest neighbours and some sequences at random.

The target in the test is T1, RBFOX1 RRM RbFoxmut (Fox-RRM*) (Homo sapiens, UniProt Q9NWB1 109-208, R118D;E147R;N151S;E152T).
T1 sequence: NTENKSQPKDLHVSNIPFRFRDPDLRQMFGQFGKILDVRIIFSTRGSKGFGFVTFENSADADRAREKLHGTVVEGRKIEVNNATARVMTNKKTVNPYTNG
In words: EMSA; HiTS-Eq, 1 nM pool, 10 min; buffer printed only for the single-RNA assays: 10 mM Tris pH 7.5, 150 mM NaCl, 3.4 mM EDTA, 0.001% NP-40, 30 C. To be noted: tags: His6 N-terminal (pET28a); label: 5' 32P. The procedure, abridged: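 Purified RbFox RRM, wild type or mutant, was incubated for 10 min in 50 µL with 1 nM of a 5′-radiolabelled RNA pool carrying 7 randomized nucleotides, whose flanks were annealed to DNA oligonucleotides, over a series of increasing protein concentrations. Unbound RNA was resolved on 8% native PAGE, cut out, reverse-transcribed, barcoded by PCR and sequenced on an Illumina HiSeq 2500. Relative association constants were derived from changes in read counts for each RNA species versus the control reaction and normalised to the cognate motif.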
(In general: A gel shift assay detects complexes by their altered migration in electrophoresis.)
Consider B1, for which the binding signal is 0.0751 KA relative to UGCAUGU. As for B2, the binding signal was 0.167 KA relative to UGCAUGU.

As to B3, the binding signal was 0.154 KA relative to UGCAUGU. The same measure for B4: 0.141 KA relative to UGCAUGU; for B5: 0.428 KA relative to UGCAUGU; for B6: 0.0955 KA relative to UGCAUGU. The same measure for B7: 0.126 KA relative to UGCAUGU; for B8: 0.12 KA relative to UGCAUGU. The same measure for B9: 0.264 KA relative to UGCAUGU; for B10: 0.423 KA relative to UGCAUGU.

The values are drawn from paper PMC9911399, “Two distinct binding modes provide the RNA-binding protein RbFox with extraordinary sequence specificity”.
